The full list was thinned out, with hits kept by preference.
HT1080NT lethal = kills 2HG-producing HT-1080-NT fibrosarcoma cells | HT-1080-NT fibrosarcoma viability, CellTiter-Glo ATP luminescence, 48 h | Potency, µM (series often up to 46.1 µM), for inactives: top-dose activity, negative = less viability, most hits filed as cytotoxic | actives 1.6% (n = 360,000);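 further: NT is the 2HG producing partner of a matched IDH1 knockdown line; potency means the concentration at half of the fitted maximal effect; 0% = DMSO-treated cells and -100% = media-only wells without cells; nearly all actives have a fitted effect of over 55% in size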
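HT-1080-NT fibrosarcoma cells (2HG-overproducing), 750 cells/well in RPMI with 5% FBS, dosed after 2 h and incubated 48 h at 37C. CellTiter-Glo luminescence normalized to DMSO and no-cell wells; concentration-response curves fitted and classed.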
IL1B secr inh = blocks inflammasome-driven IL-1 beta release. THP-1 LPS/ATP IL-1B secretion, AlphaLISA, 16 h; active compounds read low. activity change, % at 57.5 µM. actives 4.7% (n = 360,000); in the data active means activity change below about -50%; inconclusive means mostly about -30% to -49%
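THP-1 cells pretreated 1 hr with compounds (up to 57.5 uM final), then stimulated with LPS (250 ng/mL final) plus ATP (1.25 mM final); secreted IL-1B measured by AlphaLISA after 16 hr, decreased signal indicating inhibition.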
12-LOX inh = blocks human arachidonate 12S-lipoxygenase. actives 1.1% (n = 580,000). P18054. purified 12hLO, xylenol orange hydroperoxide absorbance. Potency, µM (series often up to 108 µM), for inactives: at the highest dose activity change, negative = inhibition, actives largely listed as inhibitors; further: potency means the concentration at half of the fitted maximal effect
Target sequence (P18054 whole entry, looked up): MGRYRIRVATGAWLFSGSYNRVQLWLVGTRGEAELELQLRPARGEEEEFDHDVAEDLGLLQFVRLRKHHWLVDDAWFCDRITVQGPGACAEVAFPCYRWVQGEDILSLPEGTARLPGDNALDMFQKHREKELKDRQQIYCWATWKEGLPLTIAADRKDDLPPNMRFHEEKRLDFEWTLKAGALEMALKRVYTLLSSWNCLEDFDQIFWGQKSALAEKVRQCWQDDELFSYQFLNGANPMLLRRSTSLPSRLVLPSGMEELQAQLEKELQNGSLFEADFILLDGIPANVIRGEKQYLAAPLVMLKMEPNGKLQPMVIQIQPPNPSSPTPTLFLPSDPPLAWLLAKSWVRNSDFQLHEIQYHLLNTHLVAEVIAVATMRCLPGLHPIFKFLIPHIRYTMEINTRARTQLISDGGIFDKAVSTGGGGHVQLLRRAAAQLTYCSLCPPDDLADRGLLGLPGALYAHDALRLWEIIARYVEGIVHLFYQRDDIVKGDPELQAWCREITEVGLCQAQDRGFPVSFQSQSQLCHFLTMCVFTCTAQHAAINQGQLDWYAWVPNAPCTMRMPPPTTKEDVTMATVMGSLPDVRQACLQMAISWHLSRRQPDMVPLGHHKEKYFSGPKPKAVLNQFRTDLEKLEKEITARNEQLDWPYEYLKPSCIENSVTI
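Purified human 12hLO (150 nM final) in 25 mM Hepes, 0.01% Triton X-100, pH 7.0 was preincubated 15 min at room temperature with compound. Then 40 uM arachidonic acid was added, 30 min. Hydroperoxide was read by Fe-XO absorbance ratio 573/405 nm.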
TDP1 cell CPT = growth inhibition of DT40 Tdp1-/-;hTDP1 cells with camptothecin (screen for TDP1 inhibitors); Potency, µM (titrated, usually from 46.2 µM), for inactives: at the top dose activity change, negative = growth inhibition, usual class: inhibitors; chicken DT40 Tdp1-/-;hTDP1 cells + 20 nM CPT, ATP luminescence, 48 h; actives 12% (n = 420,000); AID 686979; further: potency means the concentration at half of the fitted maximal effect; nearly all actives have a fitted effect of over 55% in size
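Cell growth measured by CellTiter-Glo luminescence after a minimum 48 h, 37 C compound exposure with 20 nM CPT in Tdp1-knockout DT40 cells stably expressing hTDP1, seeded 400/well; qHTS titration format.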
HT1080 IDH1KD tx = kills HT-1080 cells with IDH1 knockdown; actives 2% (n = 360,000); HT-1080 IDH1 knockdown viability, ATP luminescence, 48 h; AID 686971; Potency, µM (doses to about 46.1 µM), without a hit: top-dose activity, negative = toxicity, usual class: cytotoxic;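 further: potency means the concentration at half of the fitted maximal effect; 0% = DMSO wells and -100% = cell-free medium wells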
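In this qHTS, HT-1080 cells depleted of IDH1 are exposed for 48 h at 37 °C to compound titrations. Toxicity is scored from CellTiter-Glo luminescence, with DMSO as full viability and medium alone as none.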
DT40 TDP1 no CPT = qHTS for Inhibitors of human tyrosyl-DNA phosphodiesterase 1 (TDP1): qHTS in cells in absence of CPT | DT40 Tdp1-/- hTDP1 cells, no CPT, ATP luminescence, 48 h | Potency, µM (series often up to 46.2 µM), for inactives: at the top dose activity change, negative = growth inhibition, actives largely listed as inhibitors | actives 15% (n = 420,000); further: potency means the concentration at half of the fitted maximal effect; nearly all actives have a fitted effect of over 55% in size
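Chicken DT40 Tdp1-/- cells complemented with human TDP1, screened without camptothecin (DMSO vehicle only), 400 cells/well. Compounds pin-transferred, cells incubated at 37 °C for at least 48 hr. Growth read as ATP-dependent luminescence (CellTiter-Glo, 30 min at RT).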
* marks the source's active call; other numbers are inactive results; [ ] = dose if it differs, or a comment. Unless noted, the call rests on the fitted dose curve; in most records, active means well fitted curve in the direction sought with a large enough effect; inconclusive means small, poorly fitted or top-dose-only effect, or another doubt; inactive means no such curve, though single readings can be large; an effect the other way counts as inactive or inconclusive. Unless noted, on the % scale 0 is the no-effect control and ±100 the full control effect.

What do the screens show for `O=C(NC1CCN(c2cc(-c3ccccc3)[nH]n2)C1)c1ccc(F)c(Cl)c1` (stereo not given)?
12-LOX inh: 36%

Results for S=C1SCCCN1Cc1ccc(Cl)cc1 ?
HT1080NT lethal: 0%; IL1B secr inh: 2; 12-LOX inh: -17%; TDP1 cell CPT: inconclusive; HT1080 IDH1KD tx: 4%; DT40 TDP1 no CPT: inconclusive

How did O=C(O)c1ccc(N=Nc2c(O)ccc3ncccc23)cc1 do in these assays?
HT1080NT lethal: inconclusive; IL1B secr inh: 19; 12-LOX inh: -4%; TDP1 cell CPT: 4.1µM*; HT1080 IDH1KD tx: 23µM*; DT40 TDP1 no CPT: 2.9µM*

How did CCC(C(=O)NCc1ccccc1Cl)n1nc(C)c2sc3ccccc3c2c1=O (stereo not given) do in these assays?
12-LOX inh: -18%; TDP1 cell CPT: 18µM*; DT40 TDP1 no CPT: inconclusive

Results for CCc1c(C(=O)NCCc2cccc(C)c2)[nH]c(C)c1C(C)=O ?
HT1080NT lethal: -28%; IL1B secr inh: -30; 12-LOX inh: inconclusive; TDP1 cell CPT: 16µM*; HT1080 IDH1KD tx: inconclusive; DT40 TDP1 no CPT: 10µM*

What do the screens show for `N#Cc1cccc(-c2nccc(-n3ccnc3)n2)c1`?
12-LOX inh: 25µM*; TDP1 cell CPT: inconclusive; DT40 TDP1 no CPT: inconclusive

What do the screens show for `Nc1[nH]c(C(=O)c2ccccc2)c(-c2ccccc2Br)c1C(=O)NCc1ccc(-c2ccccc2)cc1`?
HT1080NT lethal: 15%; IL1B secr inh: -23; 12-LOX inh: -4%; TDP1 cell CPT: 23µM*; HT1080 IDH1KD tx: 3%; DT40 TDP1 no CPT: 12µM*

What do the screens show for `CC(C(=O)NCC1CCCO1)N(C(=O)c1snc(C(N)=O)c1N)c1ccccc1` (stereo not given)?
HT1080NT lethal: 3%; IL1B secr inh: -8; 12-LOX inh: -6%; TDP1 cell CPT: -7%; HT1080 IDH1KD tx: 1%; DT40 TDP1 no CPT: -2%

Results for O=C(CCNc1c(-c2ccc(F)cc2)nc2cnccn12)NC1CCCC1 ?
12-LOX inh: 12%

What do the screens show for `CCOc1ccc(CNC(=O)c2cccc(NC(=O)C3=C(C)OCCS3)c2)cc1`?
HT1080NT lethal: -3%; IL1B secr inh: -5; 12-LOX inh: 0%; TDP1 cell CPT: inconclusive; HT1080 IDH1KD tx: -6%; DT40 TDP1 no CPT: inconclusive

How did Clc1ccc(/C=N/Nc2nc(Cl)nc3ccccc23)cc1 do in these assays?
HT1080NT lethal: -8%; IL1B secr inh: 15; 12-LOX inh: 0%; TDP1 cell CPT: inconclusive; HT1080 IDH1KD tx: -8%; DT40 TDP1 no CPT: inconclusive

How did Nc1ncnc2c1ncn2[C@@H]1O[C@H](COP(=O)(O)OP(=O)(O)O)[C@@H](O)[C@H]1O do in these assays?
12-LOX inh: -8%; TDP1 cell CPT: -7%; DT40 TDP1 no CPT: -11%

What do the screens show for `COc1ccc(C2(CNC(=O)c3ccccc3)CCOCC2)cc1`?
HT1080NT lethal: -2%; 12-LOX inh: inconclusive; TDP1 cell CPT: -3%; HT1080 IDH1KD tx: 15%; DT40 TDP1 no CPT: -3%

Results for CC(=O)c1ccc(C(=O)N2CCN(C(c3ccc(F)cc3)c3ccc(F)cc3)CC2)s1 ?
12-LOX inh: 1%

What do the screens show for `COc1ccc(-c2ccnc(-n3ncc(C(=O)NCc4ccon4)c3C3CC3)n2)cc1F`?
12-LOX inh: 26%; TDP1 cell CPT: inconclusive; DT40 TDP1 no CPT: 23µM*
